In PubChem BioAssay (NCI):
About 83,000 compounds went through this panel and 20% of them were active in at least one assay; those are over-represented in the sample as a whole.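 Values shown are percent growth following 48 h exposure of cells in 96-well plates to a single concentration of compound; below 10 was considered active.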 Values without a mark were called inactive. Calls of active or inactive are those of the source.

System: COLO 205 colon
Test: NCI-60 one-dose screen, 48 h (100 = growth as untreated, 0 = no growth, -100 = all killed)
Conditions: 10 µM unless noted

| Compound | growth |
| --- | --- |
| CN(C(=O)CN1C(=O)/C(=C/c2ccco2)SC1=S)C1CCS(=O)(=O)C1 (stereo not drawn) | 119% |
| O=C(c1ccc(Cl)cc1)C1[C@H](c2ccccc2Cl)[C@@H](c2ccccc2)NC12C(=O)Nc1ccccc12 (stereo partly drawn) | -87.8% (active) |
| Cc1ccc(Nc2nnc(-c3c[nH]c4ccccc34)o2)c(C)c1 | -55.5% (active) |
| Cc1ccccc1NC(=O)c1cccc(NC(=O)CCl)c1 | 76.5% |
| Clc1ccc(CNc2nc(SCCN3CCOCC3)nc3c2cnn3CC(Cl)c2ccc(Br)cc2)cc1 (stereo not drawn) | 5.78% (active) |
| CCc1ccc(SC2c3cc(OC)ccc3Oc3nc(N)c(C#N)c(N)c32)cc1 (stereo not drawn) | -68.9% (active) |
| O=C(N/N=C/c1ccc(B(O)O)s1)c1[nH]c2ccc(Br)cc2c1-c1ccccc1 | -81.8% (active) |
| CCN1C(=O)N(CC)C2NNC(Sc3c(C(=O)O)c4ccccc4n(CC(C)C)c3=O)=NC21 (stereo not drawn) | -21.4% (active) |
| COc1ccc(/C=C/c2nc3ccccc3c(=O)n2CC(=O)Nc2ccccc2)cc1 | 71% |
| COc1ccc2[nH]c(=O)c(CSc3ccccc3Nc3nccc(-c4ccc5c(c4)OCO5)n3)cc2c1 | 101% |
| Cc1ccc(Cl)cc1NC(=O)N/C(N)=N/c1nc2ccccc2s1 | -91.1% (active) |
| COc1ccc(OC)c(Cn2cc(C#N)c(N)c2C(=O)c2ccc(Br)cc2)c1 | 30.4% |
| Cc1ccc(-c2cc(-c3ccccc3)[nH]c(=O)c2C#N)cc1 | 124% |
| Cc1ccc(C(C(=O)NC2CCCCC2)N(Cc2ccccc2Cl)C(=O)c2ccc(CN3CCOCC3)o2)o1 (stereo not drawn) | 121% |
| CN(C)c1ccc(/C=C/c2n(Cc3ccc4ccccc4c3)c3ccccc3[n+]2Cc2ccc3ccccc3c2)cc1 | -41.7% (active) |
| Cc1nn(-c2ccccc2)c2nc(C)n(CC(=O)N/N=C/c3ccccc3O)c(=O)c12 | 16.8% |
| CC1=C(C)C(=O)C(N2CCSCC2)=CC1=O | 121% |
| NC(=O)c1ccc(-c2ccc3ncnc(N4CCc5cc(F)c(Cl)cc54)c3c2)cn1 | 47.9% |
| Cn1ncc2c(N)nc(Oc3ccccc3-c3ccccc3)nc21 | 33.9% |

| Compound | growth |
| --- | --- |
| C=CC[n+]1cccc2c3ccccc3ccc21 | 28.4% |
| COc1ccc2nc(NC(=O)c3ccc(N(C)C)cc3)sc2c1 | 89.5% |
| O=C(N/N=C/c1ccoc1)c1[nH]c2ccc(Br)cc2c1-c1ccccc1 | -68.9% (active) |
| O=C(Nc1ccc(-c2ccc3c(c2)NC(=O)/C3=C\c2ccc[nH]2)cc1)Nc1ccc(Cl)c(C(F)(F)F)c1 | 15.4% |
| CN1C(=O)/C(=C/c2ccco2)S/C1=N/c1nccs1 | 121% |
| COc1cccc2nc(Nc3cccc(NC(=O)c4ccc(CN5CCN(C)CC5)c(C(F)(F)F)c4)c3)ccc12 | -73.7% (active) |
| Fc1cccc(CNc2nc(SCCN3CCOCC3)nc3c2cnn3CC(Cl)c2ccc(Br)cc2)c1 (stereo not drawn) | -9.76% (active) |
| CCCCNc1ccc2c3c(cccc13)C(=O)N(c1cccc(-c3nn(-c4ccccc4)cc3-c3nc4ccccc4s3)c1)C2=O | 109% |
| N/C(=N\c1nc2ccccc2s1)NC(=O)Nc1ccccc1[N+](=O)[O-] | -72% (active) |
| Cc1ccc(C(=O)Nc2cc(-c3ccncc3)cc(C(F)(F)F)c2)cc1C#Cc1cnc2cccnn12 | 32.3% |
| CCN1C(=O)N(CC)C2NNC(Sc3c(C(=O)O)c4ccccc4n(CCC(C)C)c3=O)=NC21 (stereo not drawn) | -20.8% (active) |
| CC1=C(C(=O)OCc2ccccc2)C(c2ccc(N(C)C)cc2)n2c(nc3ccccc32)N1 (stereo not drawn) | 110% |
| COc1cc(/C=C/C(=O)c2cnn(-c3cc(=O)[nH]c4ccc(Br)cc34)c2C)cc(OC)c1OC | -80.7% (active) |
| S=C(Nc1ccc(OCc2nc3ccc(Cl)cc3[nH]2)cc1)NC1CCCCC1 | -68.4% (active) |
| Nc1nn2c(-c3cc4cc(Br)ccc4oc3=O)ccnc2c1N=Nc1ccc(S(N)(=O)=O)cc1 | 96.5% |
| CCN(C(=O)CN1C(=O)/C(=C/c2ccco2)SC1=S)C1CCS(=O)(=O)C1 (stereo not drawn) | 120% |
| Cn1cc(Nc2ncnc(-c3ccc(N4CCCC4)c(C#N)c3)n2)cn1 | 72% |
| O=C1Nc2ccccc2/C1=C\c1ccc(OCC(=O)c2ccc(Br)cc2)cc1 | 65.9% |
| COc1cc(CNC(=O)C[C@H](C)CCC=C(C)C)ccc1OCc1cn(-c2ccc(Br)cc2)nn1 | 113% |
